# Screening data as filed in PubChem BioAssay.
# This is a sample that favours compounds with a hit; in the whole collection about 3.4% have one here.
# MITF inh: blocks human microphthalmia-associated transcription factor | 0.91% of 650,000 active | inhibition, % at 2.6 µM | O75030 | AlphaScreen MITF homodimerization, bead proximity signal; in the data active means inhibition above about 50%;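 further: 0% = vehicle wells with protein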
# FBW7 activator: human FBW7 E3 ligase activation, primary screen; AlphaScreen FBW7–phospho-cyclin E peptide binding, activator screen; normalized activity (activation), % at 26.1 µM; 0.13% of 650,000 active; AID 1259310; in the data active means normalized activity above about 1.9%;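 further: purified mutant Fbw7 with reduced substrate affinity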
# Target sequence (Q969H0 whole entry, looked up): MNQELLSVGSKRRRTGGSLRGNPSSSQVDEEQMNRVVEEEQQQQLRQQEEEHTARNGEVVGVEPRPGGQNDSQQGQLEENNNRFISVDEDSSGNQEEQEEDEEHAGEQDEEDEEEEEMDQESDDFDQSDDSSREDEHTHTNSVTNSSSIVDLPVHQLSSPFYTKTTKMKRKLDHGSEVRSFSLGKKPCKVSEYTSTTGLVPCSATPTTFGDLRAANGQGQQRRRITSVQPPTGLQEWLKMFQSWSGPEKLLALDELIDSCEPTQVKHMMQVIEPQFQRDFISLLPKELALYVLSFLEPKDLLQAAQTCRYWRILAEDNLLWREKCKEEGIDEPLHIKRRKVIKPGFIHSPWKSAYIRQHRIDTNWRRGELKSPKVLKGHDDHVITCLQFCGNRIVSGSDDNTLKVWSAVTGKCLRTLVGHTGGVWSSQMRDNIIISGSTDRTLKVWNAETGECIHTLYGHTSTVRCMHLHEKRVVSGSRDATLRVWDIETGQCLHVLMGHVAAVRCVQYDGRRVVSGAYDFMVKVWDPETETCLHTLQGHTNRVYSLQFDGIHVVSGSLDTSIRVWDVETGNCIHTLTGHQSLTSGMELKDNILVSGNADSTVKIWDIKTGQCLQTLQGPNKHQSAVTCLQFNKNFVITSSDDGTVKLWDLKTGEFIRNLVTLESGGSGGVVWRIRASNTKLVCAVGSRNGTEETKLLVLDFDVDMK
# GPR151 ag: human GPR151 activation; PathHunter beta-arrestin GPR151 cells, luminescence; activation, % at 11.2 µM; 1% of 650,000 active; AID 1508602; in the data active means activation above about 4.9%;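 further: 0% = median of compound wells and 100% = cells with positive control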
# TEAD-YAP block: TEAD-YAP interaction inhibition; HEK-TIYL cells, TEAD-Gal4/YAP UAS-luciferase luminescence; inhibition, % at 9.12 µM; 1.4% of 640,000 active; AID 1259422; in the data active means inhibition above about 32%;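 further: 0% = median of test compound wells and 100% = reference inhibitor wells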
# GPR151 confirm: human GPR151 activation, confirmation screen. 6,700 tested, under 10 active. activation, % at 11.2 µM. GPR151 PathHunter beta-arrestin cells, luminescence, 90 min; % of EA-reagent control over plate median. shares compounds with GPR151 ag;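 active means mean percent activation across replicates above the confirmation screen cutoff of 4.91%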
# GPR119 counter: GPR119 activation, counter-screen for GPR151 activators. shares compounds with GPR151 ag. GPR119 PathHunter beta-arrestin cells, luminescence, 90 min; 0 = compound-well median, 100 = enzyme-acceptor control. activation, % at 11.2 µM. 0.3% of 6,700 active. AID 1508611;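 active means mean percent activation in the counterscreen above 29.09%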;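 further: counterscreen on off-target GPR119 to flag nonselective hits from the GPR151 activator screen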
# * = called active by the depositor; / = no result shown.
SMILES,MITF inh,FBW7 activator,GPR151 ag,TEAD-YAP block,GPR151 confirm,GPR119 counter
COc1ccc(-n2nc(C(=O)NCC(=O)Nc3ccc(OC)c(OC)c3)c3ccccc3c2=O)cc1,3.3,0.0,-0.4,-5.6,/,/
CC1=C(C#N)C(c2ccco2)C2=C(CC(C)(C)CC2=O)N1 (stereo unspecified),-9.7,-0.1,-1.1,3.8,/,/
CC(C)(C)c1ccc(C(=O)Nc2ncc(S(=O)(=O)c3ccc([N+](=O)[O-])cc3)s2)cc1,8.1,0.1,-1.6,0.7,/,/
CSc1nnc(-c2cccnc2)n1-c1ccccc1,24.2,-0.3,-0.1,-17.5,/,/
Cc1cc(Nc2ccc3c(c2)OCO3)nc(Nc2ccc(N3CCOCC3)cc2)n1,17.9,-0.3,10.0*,92.7*,2.0,71.2*
CCOC(=O)N1CCc2c(sc3c2C(=O)NC(c2ccc(Cl)cc2)N3)C1 (stereo unspecified),7.3,0.1,0.2,12.8,/,/
Cc1cccc(C)c1NC(=O)CSc1nc2ccccc2o1,3.1,-0.2,7.6*,13.2,-1.1,-5.6
Cc1ncc2c(NCCc3ccccc3)nc3ccccc3n12,3.0,-0.3,-2.4,-13.7,/,/
COc1ccc2c(c1)CC(C(=O)Nc1ccc(-c3ccnc(N)n3)cc1)CO2 (stereo unspecified),-13.8,13.9*,5.2*,4.3,0.8,8.9
NS(=O)(=O)c1ccc(NC(=O)CSc2ccc([N+](=O)[O-])cn2)cc1,2.4,-0.1,7.9*,14.4,-0.9,-8.8
CC(O)c1nc2ccccc2n1CCOc1ccccc1F (stereo unspecified),-2.8,-0.1,5.1*,-6.0,0.9,3.1
O=C(N/C(=C\c1ccc(O)cc1)C(=O)N1CCOCC1)c1ccccc1,-3.4,-0.1,1.1,2.0,/,/
Cc1c(C(=O)NCc2ccc(F)cc2)sc2ncn(Cc3cccc(F)c3)c(=O)c12,3.0,0.3,0.8,10.8,/,/
CC1(C)CC(=O)C2=C(C1)Nc1ccccc1NC2c1cccc(F)c1 (stereo unspecified),4.1,0.2,-1.1,11.4,/,/
Cc1c(Br)c(C(F)(F)F)nn1CC(=O)Nc1sc2c(c1C#N)CCCC2,1.2,0.0,-0.6,-9.8,/,/
CCOC(=O)c1cnc2c(ccc3ccccc32)c1NCc1ccco1,-1.3,0.9,5.8*,-5.8,0.5,5.9
CC(=O)COc1ccc2c(C(F)(F)F)cc(=O)oc2c1,-23.3,0.1,-1.3,4.0,/,/
C=CCNC(=O)c1ccc(OCC(=O)C2CC2)cc1,-0.3,0.0,-0.4,-0.6,/,/
O=C1NC(=Nc2ccc(O)cc2)S/C1=C/c1ccccc1,17.9,0.2,-0.9,2.4,/,/
NC(=O)CCC/C=C\C[C@@H]1[C@@H](/C=C/[C@@H](O)CCc2ccccc2)[C@H](O)C[C@@H]1O,-1.9,/,7.0*,/,0.7,3.0
COc1ccc(C(=O)N/N=C(\C)CC(=O)NCc2ccco2)cc1,24.2,1.4,-0.8,-51.8,/,/
CCOc1cnc(C(=O)NNC(=O)c2ccc(S(=O)(=O)N(C)C)cc2)o1,-6.0,0.1,6.0*,1.2,0.5,-3.9
COC(=O)c1ccc(NC(=O)/C=C/c2ccccc2Cl)cc1,5.3,1.3,6.1*,-5.1,-0.4,5.7
C=CCN(c1ccccc1)S(=O)(=O)c1ccc(F)c(C(=O)Nc2ccc(CC)cc2)c1,4.4,-0.2,1.3,31.6,/,/
CC(=O)N(Cc1ccccc1)C1=C(N2CCCCC2)C(=O)c2ccccc2C1=O,13.7,0.2,-0.9,-8.4,/,/
SMILES,MITF inh,FBW7 activator,GPR151 ag,TEAD-YAP block,GPR151 confirm,GPR119 counter
CN1CCN(C(=O)/C=C/c2c(Cl)cccc2Cl)CC1,6.1,0.0,7.2*,3.0,0.1,5.2
CCOc1ccc(OCC)c(N2C(=O)Nc3ccccc3N2O)c1,10.9,-0.1,0.5,5.2,/,/
CN1CCN(C2=Nc3c(Cl)cc(Cl)c4cccc2c34)CC1,-1.8,-0.1,11.8*,-9.8,1.4,-0.8
O=C1CC2c3ccccc3C1C1C(=O)N(c3ccccc3)C(=O)C21 (stereo unspecified),-7.4,-0.2,8.7*,-1.7,-0.3,-6.5
COc1ccc(/C=N/Nc2ccc3ccccc3n2)cc1,-4.6,-0.1,-0.6,-38.8,/,/
COC(=O)c1ccc(N=Cc2cccc(O)c2)cc1,-3.0,-0.2,-0.4,-12.7,/,/
CN1C(=N)N(c2nc(N(C)C)nc(N(C)C)n2)CC1=O,-2.9,-0.1,1.4,2.5,/,/
Cc1ccccc1N1CCN(C2=NC(=O)/C(=C\c3ccccc3OC(C)C)S2)CC1,-1.3,0.0,0.2,-0.2,/,/
COc1ccccc1C(=O)Nc1ccnn1C1CCN(Cc2cccc(C(C)=O)c2)CC1,-2.8,-0.1,1.1,-6.6,/,/
CCn1cc(CN2CCC(n3nccc3NC(=O)c3ccc(OC)cc3)CC2)cn1,5.5,0.0,5.2*,9.1,-0.8,-20.3
O=C(Nc1nncs1)c1ncoc1-c1cccs1,-16.1,-0.3,-0.6,7.7,/,/
COc1ccc(C(=O)Oc2ccc(/C=C/c3ccncc3)cc2)cc1OC,13.3,-0.1,5.2*,57.2*,-0.4,3.5
CC(O)c1nc2ccccc2n1Cc1cccc(Cl)c1 (stereo unspecified),-8.1,0.0,5.2*,6.8,1.3,9.3
COc1ccccc1N(CC(N)=O)S(C)(=O)=O,-2.5,0.5,-0.8,-3.7,/,/
Cc1cc(C)cc(OCC(=O)Nc2ccccn2)c1,9.8,-0.1,-0.7,-42.3,/,/
COc1ccc(C(=O)NNC(=O)C(=O)N2CCCC2)cc1OC,6.8,-0.2,5.6*,-6.3,0.9,18.0
CC(C)Oc1ccc(NC(=O)/C=C/c2ccc(F)cc2)cc1,14.7,0.2,6.7*,-27.7,0.8,-1.9
COCCNC(=O)c1ccc2c(=O)n(Cc3ccco3)c(SCC(=O)N3CCN(c4ccccc4)CC3)nc2c1,-7.2,0.0,0.0,27.6,/,/
CC1=C(C(=O)OC2CCCC2C)C(c2ccccc2OCc2ccccc2)NC(=O)N1 (stereo unspecified),9.1,0.0,2.1,3.7,/,/
O=C(NNC(=O)c1ccccc1I)c1cccs1,4.0,0.2,5.8*,-1.5,-0.5,-10.9
Cc1ccc(NC(=O)C2CCCN2c2nn3c(=O)cc(C)nc3s2)c(Cl)c1 (stereo unspecified),5.5,0.0,5.0*,2.9,-0.1,-4.6
COc1ccc(NS(=O)(=O)c2ccc(OC)c(Cl)c2Cl)cc1OC,-6.8,-0.2,11.4*,23.7,1.6,8.0
O=C(Cc1ccc(F)cc1)NCc1ccccc1,3.9,-0.1,5.2*,-5.4,-0.5,4.2
CN1CCN(C(=O)CN(c2cccc(Cl)c2)S(=O)(=O)c2ccc(Cl)cc2)CC1,11.4,-0.1,0.6,-3.0,/,/
